Drawing on PubChem BioAssay (NCI), this text covers growth for eight molecules.

The structures appear in SMILES notation. This is part of a sample that, as a whole, favours compounds with a hit. Of some 83,000 tested, about 20% had one in any assay.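 Cells were grown in 96-well plates and exposed to the test compound at a single concentration for 48 hours; results are reported as percent growth, with values below 10 considered active.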 Unmarked numbers belong to inactive results. Calls of active or inactive are those of the source.

Assay in all cases: NCI-60 one-dose screen, 48 h (100 = growth as untreated, 0 = no growth, -100 = all killed)
What all share (details): 10 µM unless noted

The test system of assay [1] is DU-145 prostate.
The subject of assay [2] is K-562 leukemia.
Assay [3] relates to MALME-3M melanoma.
The subject of assay [4] is MDA-MB-231 breast.
The subject of assay [5] is RXF 393 renal.
Assay [6] has as its system SF-268 CNS.
Assay [7] concerns SF-295 CNS.
Assay [8] deals with SF-539 CNS.
Assay [9] concerns UACC-257 melanoma.
The subject of assay [10] is M14 melanoma.
Assay [11] relates to HCT-15 colon.
Assay [12] concerns HT29 colon.
The subject of assay [13] is SNB-75 CNS.
For assay [14], the system named is SNB-19 CNS.
The test system of assay [15] is PC-3 prostate.
Assay [16] relates to SK-MEL-5 melanoma.
Assay [17] relates to UACC-62 melanoma.
Assay [18] relates to LOX IMVI melanoma.
The subject of assay [19] is SK-MEL-28 melanoma.
Assay [20] concerns U251 CNS.

Consider `O=C(Nc1ccccc1O)c1ccc(CNC(=O)c2ccsc2Nc2ccnc(C(F)(F)F)c2)cc1`, for which the growth in assay [1] is 30.6%; in assay [2], 9.19% (active); in [3] it was 9.89% (active); in assay [4], 39.1%; in assay [5] it was 0.801% (active); in assay [6], 40.2%. The growth in [7] is 2.43% (active); in [8] it was 42.4%; in [9], 6.92% (active); in assay [10], 45.2%; in assay [11], 28%; in assay [12] it was 28.7%. In addition, the growth was 47.8% in assay [13]; 52.3% in assay [14]; 14.5% in assay [15]; -8.81% (active) in [16]; 9.79% (active) in assay [17]; 34.5% in assay [18]. In addition, the growth in [19] is 51.3%.
As to `COc1ccc(C2CC(c3cc(OC)c(OC)c(OC)c3)=NO2)cc1OCCCCOc1cc2c(cc1OC)C(=O)N1CCC[C@H]1C=N2` (some centres not stated), the growth in [1] was 13.4%; in assay [2], 34.8%; in [3] it was -43.1% (active); in assay [4], 11.7%; in [5], -67.1% (active); in assay [6] it was 16.7%. For the same molecule, the growth was 2.46% (active) in assay [7]; -39% (active) in assay [8]; 24.6% in assay [9]; -16.2% (active) in assay [10]; 39.8% in [11]; -13.9% (active) in [12]. The growth was -14.2% (active) in assay [13]; 4.05% (active) in assay [20]; 45.8% in assay [15]; -79.6% (active) in assay [16]; -67.8% (active) in assay [17]; -39.7% (active) in assay [18]. Also, the growth in assay [19] is -23.1% (active).
For `CN1CCN(Cc2ccc(NC(=O)c3cncc(C#Cc4cnc5ccc(Cl)nn45)c3)cc2C(F)(F)F)CC1`, the growth is 4.06% (active) in assay [1]; 1.96% (active) in assay [2]; -63.1% (active) in assay [3]; -1.94% (active) in assay [4]; -52.8% (active) in [5]; -41.6% (active) in [6]. In addition, the growth in assay [7] is 9.72% (active); in [8], -62% (active); in assay [9], 3.9% (active); in assay [10] it was -56.7% (active); in assay [11], 0.05% (active); in assay [12], 2.68% (active). Also, the growth in assay [13] was -52.4% (active); in assay [20], 4.22% (active); in assay [15] it was -18.6% (active); in assay [16], -58.7% (active); in assay [17] it was -14.5% (active); in [18] it was -44.3% (active). Moreover, the growth in assay [19] was -8.84% (active).
As for `COc1ccc(C#Cc2ccc(=O)oc2-c2cc(OC)c(OC)c(OC)c2)cc1O`, the growth in assay [1] is 58.5%; in assay [2] it was 16.8%; in assay [3] it was 38.8%; in assay [4], 59.9%; in [5], 57.8%; in assay [6], 69.7%. In addition, the growth in assay [7] is 23.5%; in assay [8], 47.6%; in [9], 53%; in [10], 33.9%; in assay [11] it was 30.7%; in [12], 33.9%. The growth is 40.1% in assay [13]; 39.7% in assay [20]; 40.6% in [15]; 24.5% in [16]; 44% in assay [17]; 41.4% in [18]. For the same molecule, in [19], the growth was 59%.
Consider `O=C(N=Nc1c(O)[nH]c2ccccc12)Nc1ccc(F)cc1`, for which the growth in [1] is 105%; in assay [2], 85%; in assay [3] it was 97.6%; in assay [4], 94%; in assay [5], 110%; in assay [6], 104%. Also, the growth in assay [7] is 95%; in assay [8], 94.9%; in assay [9] it was 93.9%; in [10], 99.7%; in assay [11] it was 97%; in assay [12] it was 102%. Besides, the growth is 91.3% in assay [13]; 97% in assay [14]; 85.9% in assay [15]; 101% in assay [16]; 79.3% in [17]; 92.2% in assay [18]. In addition, the growth in assay [19] was 108%.
Turning to `CC1=CC(c2ccco2)=C2C(N)=NNC2N1` (configuration not stated), the growth in assay [1] was 110%; in [2], 99.6%; in assay [3], 92.5%; in [4] it was 92.1%; in assay [5], 119%; in assay [6] it was 98.7%. Besides, the growth in [7] was 98.2%; in assay [8] it was 81.1%; in assay [9], 102%; in [10], 104%; in [11], 99.7%; in assay [12] it was 104%. Moreover, the growth in assay [13] was 64%; in assay [20], 96.8%; in [15], 101%; in [16], 101%; in assay [17], 89.3%; in assay [18], 98.3%. Also, the growth in assay [19] was 96.5%.
Turning to `O=C(NNC(=O)c1nc2cc(F)ccc2n2cccc12)c1cnccn1`, the growth is 44.5% in assay [1]; 18.2% in [2]; 37.7% in assay [3]; 37.4% in [4]; 66.4% in assay [5]; 34.8% in [6]. In addition, the growth in [7] is 21.6%; in assay [8], 29.6%; in [9], 53.6%; in assay [10], 23.4%; in assay [11] it was 24.3%; in assay [12], 31.2%. Besides, the growth in assay [13] is 77.1%; in assay [14] it was 33%; in [15], 43.7%; in assay [16], 42.7%; in assay [17] it was 19.6%; in assay [18] it was 26.7%. The growth in assay [19] was 36.4%.
`Nn1c(=O)c(=O)[nH]c2c(cnn2-c2ccccc2)c1=O`: the growth was 114% in [1]; 96.4% in [2]; 106% in [3]; 105% in [4]; 113% in assay [5]; 99.7% in assay [6]. The growth in [7] was 102%; in assay [8], 99.8%; in assay [9], 107%; in [10], 110%; in assay [11], 101%; in [12] it was 110%. Moreover, the growth in assay [13] was 92.5%; in assay [20], 105%; in assay [15], 106%; in assay [16], 101%; in assay [17], 102%; in assay [18], 101%. The growth in assay [19] was 113%.
